Inconclusive results are not listed. Where a call stands in place of a potency, no number is given. Active and inactive are the calls of the source. Calls come from the whole dose curve; as a rule, active = well fitted curve in the direction sought with a large enough effect; inconclusive = small, poorly fitted or top-dose-only effect, or another doubt; inactive = no such curve, though single readings can be large; an effect the other way counts as inactive or inconclusive.
Tests used:
[1] = Quantitative High-Throughput drug screen in 47 multiple myeloma cell lines against the NCATS MIPE library collection: H1112_PLB cell viability assay (AID 1918967; note: nearly all actives have a fitted effect of over 30% in size; note: potency is the fitted concentration of half-maximal effect)
Summary of the method: (§1)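 Relative luminescence from CellTiter-Glo served as the viability signal, referenced to DMSO-treated (100%) and cell-free medium (0%) controls. Treatment lasted 48 hours at 37C with 500 cells per well.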

[2] = Quantitative High-Throughput drug screen in 47 multiple myeloma cell lines against the NCATS MIPE library collection: Karpas25_ECACC cell viability assay (AID 1918968; note: nearly all actives have a fitted effect of over 35% in size; note: potency is the fitted concentration of half-maximal effect)
Summary of the method: as §1

[3] = Quantitative High-Throughput drug screen in 47 multiple myeloma cell lines against the NCATS MIPE library collection: KMS27_JCRB cell viability assay (AID 1918970); note: nearly all actives have a fitted effect of over 30% in size; note: potency is the fitted concentration of half-maximal effect
Summary of the method: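 CellTiter-Glo luminescence after 48 h drug exposure at 37 °C; 500 cells/well, 1536-well format, pin-tool compound addition; DMSO = 100%, media-only = 0% viability.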

[4] = Quantitative High-Throughput drug screen in 47 multiple myeloma cell lines against the NCATS MIPE library collection: KMS12BM_JCRB cell viability assay (AID 1918971); note: nearly all actives have a fitted effect of over 35% in size; note: potency is the fitted concentration of half-maximal effect
Summary of the method: (§2)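 Myeloma cells (500 per well) were exposed to MIPE 4.0 compounds by pin transfer and incubated 48 hours at 37C, 5% CO2. Viability was read as ATP by CellTiter-Glo luminescence, normalised to DMSO (100%) and media-only (0%) wells.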

[5] = Quantitative High-Throughput drug screen in 47 multiple myeloma cell lines against the NCATS MIPE library collection: KMS12PE_JCRB cell viability assay (AID 1918972); note: nearly all actives have a fitted effect of over 30% in size; note: potency is the fitted concentration of half-maximal effect
Summary of the method: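 Viability readout: CellTiter-Glo luminescence following 5 min room-temperature incubation with reagent. Prior exposure: 48 h, 37C, humidified 5% CO2, 500 cells per well.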

[6] = Quantitative High-Throughput drug screen in 47 multiple myeloma cell lines against the NCATS MIPE library collection: KMS20_JCRB cell viability assay (AID 1918973); note: nearly all actives have a fitted effect of over 45% in size; note: potency is the fitted concentration of half-maximal effect
Summary of the method: as §1

[7] = Quantitative High-Throughput drug screen in 47 multiple myeloma cell lines against the NCATS MIPE library collection: KMS21BM_JCRB cell viability assay (AID 1918974); settings: ATP luminescence, 48 h; viability: at 45.8 µM (top of the series); note: potency is the fitted concentration of half-maximal effect
Summary of the method: as §1

[8] = Quantitative High-Throughput drug screen in 47 multiple myeloma cell lines against the NCATS MIPE library collection: KMS26_JCRB cell viability assay (AID 1918975); note: nearly all actives have a fitted effect of over 45% in size; note: potency is the fitted concentration of half-maximal effect
Summary of the method: as §2

[9] = Quantitative High-Throughput drug screen in 47 multiple myeloma cell lines against the NCATS MIPE library collection: MMM1_PLB cell viability assay (AID 1918976); note: nearly all actives have a fitted effect of over 35% in size; note: potency is the fitted concentration of half-maximal effect
Summary of the method: (§3)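 Cells were exposed to library compounds for 48 hours, after which ATP was measured by CellTiter-Glo. Signal was taken as median relative luminescence units.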

[10] = Quantitative High-Throughput drug screen in 47 multiple myeloma cell lines against the NCATS MIPE library collection: MOLP8_DSMZ cell viability assay (AID 1918977); note: nearly all actives have a fitted effect of over 45% in size; note: potency is the fitted concentration of half-maximal effect
Summary of the method: as §3

[11] = Quantitative High-Throughput drug screen in 47 multiple myeloma cell lines against the NCATS MIPE library collection: NCIH929_DSMZ cell viability assay (AID 1918978); note: nearly all actives have a fitted effect of over 35% in size; note: potency is the fitted concentration of half-maximal effect
Summary of the method: as §3

[12] = Quantitative High-Throughput drug screen in 47 multiple myeloma cell lines against the NCATS MIPE library collection: OCIMY1_PLB cell viability assay (AID 1918979); note: nearly all actives have a fitted effect of over 35% in size; note: potency is the fitted concentration of half-maximal effect
Summary of the method: as §3

[13] = Quantitative High-Throughput drug screen in 47 multiple myeloma cell lines against the NCATS MIPE library collection: MM1S_ATCC cell viability assay (AID 1918980); note: nearly all actives have a fitted effect of over 45% in size; note: potency is the fitted concentration of half-maximal effect
Summary of the method: as §3

[14] = Quantitative High-Throughput drug screen in 47 multiple myeloma cell lines against the NCATS MIPE library collection: MM1R_ATCC cell viability assay (AID 1918981); note: nearly all actives have a fitted effect of over 35% in size; note: potency is the fitted concentration of half-maximal effect
Summary of the method: as §3

[15] = Quantitative High-Throughput drug screen in 47 multiple myeloma cell lines against the NCATS MIPE library collection: KMS28PE_JCRB cell viability assay (AID 1918983); note: nearly all actives have a fitted effect of over 35% in size; note: potency is the fitted concentration of half-maximal effect
Summary of the method: as §3

[16] = Quantitative High-Throughput drug screen in 47 multiple myeloma cell lines against the NCATS MIPE library collection: L363_DSMZ cell viability assay (AID 1918984); note: nearly all actives have a fitted effect of over 40% in size; note: potency is the fitted concentration of half-maximal effect
Summary of the method: as §3

[17] = Quantitative High-Throughput drug screen in 47 multiple myeloma cell lines against the NCATS MIPE library collection: KMS34_JCRB cell viability assay (AID 1918985); note: nearly all actives have a fitted effect of over 40% in size; note: potency is the fitted concentration of half-maximal effect
Summary of the method: as §3

[18] = Quantitative High-Throughput drug screen in 47 multiple myeloma cell lines against the NCATS MIPE library collection: OCIMY5_PLB cell viability assay (AID 1918988); note: nearly all actives have a fitted effect of over 65% in size; note: potency is the fitted concentration of half-maximal effect
Summary of the method: as §3

[19] = Quantitative High-Throughput drug screen in 47 multiple myeloma cell lines against the NCATS MIPE library collection: LP1_DSMZ cell viability assay (AID 1918982); note: nearly all actives have a fitted effect of over 35% in size
Summary of the method: as §3

[20] = Quantitative High-Throughput drug screen in 47 multiple myeloma cell lines against the NCATS MIPE library collection: OCIMY7_PLB cell viability assay (AID 1918987); note: nearly all actives have a fitted effect of over 65% in size; note: potency is the fitted concentration of half-maximal effect
Summary of the method: as §3

## COc1cc2nc(N3CCCN(C)CC3)nc(NC3CCN(Cc4ccccc4)CC3)c2cc1OC
[1]
  Potency: 5.9 µM (active)
[2]
  Potency: 5.26 µM (active)
[3]
  Potency: 4.18 µM (active)
[4]
  Potency: 14.8 µM (active)
[5]
  Potency: 2.35 µM (active)
[6]
  Potency: 833 nM (active)
[7]
  Potency: 4.69 µM (active)
[8]
  Potency: 5.26 µM (active)
[9]
  Potency: 5.26 µM (active)
[10]
  Potency: 4.69 µM (active)
[11]
  Potency: 2.64 µM (active)
[12]
  Potency: 5.9 µM (active)
[13]
  Potency: 2.64 µM (active)
[14]
  Potency: 4.18 µM (active)
[15]
  Potency: 16.6 µM (active)
[16]
  Potency: 1.66 µM (active)
[17]
  Potency: 8.33 µM (active)
[18]
  Potency: 11.8 µM (active)

## Nc1[nH]c(=O)ncc1F
[1]
  Potency: inactive
[2]
  Potency: inactive
[3]
  Potency: inactive
[4]
  Potency: inactive
[5]
  Potency: inactive
[9]
  Potency: 8.33 µM (active)
[10]
  Potency: inactive
[11]
  Potency: inactive
[12]
  Potency: inactive
[14]
  Potency: inactive
[19]
  Potency: inactive
[15]
  Potency: inactive
[16]
  Potency: inactive

## CCc1cc(C(N)=S)ccn1
[1]
  Potency: inactive
[2]
  Potency: inactive
[3]
  Potency: inactive
[4]
  Potency: inactive
[5]
  Potency: inactive
[10]
  Potency: inactive
[12]
  Potency: inactive
[19]
  Potency: inactive
[15]
  Potency: inactive
[17]
  Potency: inactive

## C[C@@H](NCCCc1cccc(C(F)(F)F)c1)c1cccc2ccccc12
[1]
  Potency: inactive
[2]
  Potency: inactive
[3]
  Potency: inactive
[4]
  Potency: inactive
[5]
  Potency: 18.7 µM (active)
[10]
  Potency: inactive
[11]
  Potency: inactive
[12]
  Potency: inactive
[14]
  Potency: inactive
[15]
  Potency: inactive
[16]
  Potency: inactive
[17]
  Potency: inactive
[18]
  Potency: inactive

## O=C(N[C@H](CO)[C@H](O)c1ccc([N+](=O)[O-])cc1)C(Cl)Cl
[1]
  Potency: inactive
[2]
  Potency: inactive
[3]
  Potency: inactive
[5]
  Potency: inactive
[8]
  Potency: inactive
[10]
  Potency: inactive
[11]
  Potency: inactive
[12]
  Potency: inactive
[13]
  Potency: inactive
[14]
  Potency: inactive
[15]
  Potency: inactive
[17]
  Potency: inactive

## Nc1nc(=S)c2[nH]cnc2[nH]1
[1]
  Potency: 14.8 µM (active)
[2]
  Potency: 1.48 µM (active)
[3]
  Potency: inactive
[4]
  Potency: 5.9 µM (active)
[8]
  Potency: 6.62 µM (active)
[10]
  Potency: 3.32 µM (active)
[11]
  Potency: 1.32 µM (active)
[12]
  Potency: 8.33 µM (active)
[13]
  Potency: 3.72 µM (active)
[15]
  Potency: 8.33 µM (active)
[17]
  Potency: 2.96 µM (active)
[18]
  Potency: 3.72 µM (active)

## CC(=O)Oc1ccccc1C(=O)Nc1ncc([N+](=O)[O-])s1
[1]
  Potency: 21.5 µM (active)
[2]
  Potency: 8.55 µM (active)
[3]
  Potency: 12.1 µM (active)
[4]
  Potency: 24.1 µM (active)
[5]
  Potency: 24.1 µM (active)
[7]
  Potency: 17.1 µM (active)
[9]
  Potency: 10.8 µM (active)
[10]
  Potency: 34 µM (active)
[11]
  Potency: 19.1 µM (active)
[12]
  Potency: 42.9 µM (active)
[13]
  Potency: 21.5 µM (active)
[14]
  Potency: 19.1 µM (active)
[15]
  Potency: 38.2 µM (active)
[17]
  Potency: 42.9 µM (active)
[20]
  Potency: 21.5 µM (active)
[18]
  Potency: 13.6 µM (active)

## CC(=O)CC(c1ccccc1)c1c(O)c2ccccc2oc1=O (stereo not drawn)
[1]
  Potency: inactive
[2]
  Potency: inactive
[3]
  Potency: inactive
[5]
  Potency: inactive
[6]
  Potency: inactive
[8]
  Potency: inactive
[11]
  Potency: inactive
[12]
  Potency: inactive
[14]
  Potency: inactive
[19]
  Potency: inactive
[15]
  Potency: inactive
[17]
  Potency: inactive
[20]
  Potency: inactive

## Cn1nnc2c(C(N)=O)ncn2c1=O
[1]
  Potency: inactive
[2]
  Potency: inactive
[3]
  Potency: inactive
[5]
  Potency: inactive
[8]
  Potency: inactive
[9]
  Potency: inactive
[10]
  Potency: inactive
[11]
  Potency: inactive
[12]
  Potency: inactive
[14]
  Potency: inactive
[19]
  Potency: inactive

## NC(=O)N1c2ccccc2CC(=O)c2ccccc21
[1]
  Potency: inactive
[2]
  Potency: inactive
[3]
  Potency: inactive
[5]
  Potency: inactive
[8]
  Potency: inactive
[10]
  Potency: inactive
[11]
  Potency: inactive
[14]
  Potency: inactive
[19]
  Potency: inactive
[16]
  Potency: inactive
[17]
  Potency: inactive

## COc1cc(NCc2ccc3nc(N)nc(N)c3c2C)cc(OC)c1OC
[1]
  Potency: 2.64 µM (active)
[2]
  Potency: 4.18 µM (active)
[3]
  Potency: 0.59 µM (active)
[4]
  Potency: 13.2 µM (active)
[5]
  Potency: 0.935 µM (active)
[9]
  Potency: 8.33 µM (active)
[10]
  Potency: 5.26 µM (active)
[11]
  Potency: 3.72 µM (active)
[12]
  Potency: 13.2 µM (active)
[13]
  Potency: 8.33 µM (active)
[14]
  Potency: 7.43 µM (active)
[15]
  Potency: 14.8 µM (active)
[16]
  Potency: 0.935 µM (active)
[17]
  Potency: 3.72 µM (active)
[18]
  Potency: 6.62 µM (active)

## COc1ccc(C(=O)CC(=O)c2ccc(C(C)(C)C)cc2)cc1
[1]
  Potency: 7.43 µM (active)
[2]
  Potency: 2.35 µM (active)
[3]
  Potency: 3.32 µM (active)
[4]
  Potency: 2.35 µM (active)
[5]
  Potency: 5.26 µM (active)
[8]
  Potency: 7.43 µM (active)
[9]
  Potency: 4.69 µM (active)
[11]
  Potency: 1.32 µM (active)
[12]
  Potency: inactive
[13]
  Potency: 1.05 µM (active)
[14]
  Potency: 2.35 µM (active)
[15]
  Potency: 8.33 µM (active)
[16]
  Potency: 6.62 µM (active)
[18]
  Potency: 2.64 µM (active)

## O=C(O)CSCC(=O)NC1CCSC1=O (stereo not drawn)
[1]
  Potency: inactive
[2]
  Potency: inactive
[3]
  Potency: inactive
[4]
  Potency: inactive
[5]
  Potency: inactive
[8]
  Potency: inactive
[10]
  Potency: inactive
[11]
  Potency: inactive
[12]
  Potency: inactive
[13]
  Potency: inactive
[19]
  Potency: inactive
[15]
  Potency: inactive

## Cc1noc(NS(=O)(=O)c2ccc(N)cc2)c1C
[1]
  Potency: inactive
[2]
  Potency: inactive
[3]
  Potency: inactive
[5]
  Potency: inactive
[7]
  Potency: inactive
[8]
  Potency: inactive
[11]
  Potency: inactive
[12]
  Potency: inactive
[15]
  Potency: inactive
[18]
  Potency: inactive

## CN(C)CCc1c[nH]c2ccc(C[C@H]3COC(=O)N3)cc12
[1]
  Potency: inactive
[2]
  Potency: inactive
[3]
  Potency: inactive
[4]
  Potency: inactive
[5]
  Potency: inactive
[8]
  Potency: inactive
[11]
  Potency: inactive
[12]
  Potency: inactive
[14]
  Potency: inactive
[19]
  Potency: inactive
[16]
  Potency: inactive
[17]
  Potency: inactive
[18]
  Potency: inactive
